Several values for one entry are separate records, joined by “and”; a condition that tells them apart may be missing. Equal values may be shown once. Records with an inconclusive call do not appear. A structure can be active in one record and inactive in another. Activity calls are given as the source filed them. Unless noted, calls follow the shape of the dose curve; as a rule, active = well fitted curve in the direction sought with a large enough effect in the repeat runs; inconclusive = weak or mixed curves; inactive = no such curve, though single readings can be large; an effect the other way counts as inactive or inconclusive.

A short description of assay [1]: qHTS assay for small molecules that induce genotoxicity in human embryonic kidney cells expressing luciferase-tagged ATAD5 (AID 651632). Also: nearly all actives have a fitted effect of over 15% in size. Also: potency is read from the fitted curve at half-maximal effect. The method, boiled down: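 DMSO vehicle served as the control. HEK293T reporter cells, 16 hr at 37C, then 30 min Amplite at room temperature; ATAD5 induction is measured as luciferase activity.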
A short description of assay [2]: qHTS assay for small molecule agonists of the p53 signaling pathway - cell viability (AID 651633; calls by dose curve; also: nearly all actives have a fitted effect of over 30% in size; also: potency is read from the fitted curve at half-maximal effect). The method, boiled down: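 Viability counter-read: CellTiter-Glo luminescence (30 min, room temperature) in the same p53RE-bla plates. These plates had been exposed to compounds for 16 h at 37 C.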
Assay [3] can be described thus: qHTS assay for small molecules that induce genotoxicity in human embryonic kidney cells expressing luciferase-tagged ATAD5 - cell viability (AID 651634; calls by dose curve; also: nearly all actives have a fitted effect of over 25% in size; also: potency is read from the fitted curve at half-maximal effect). Summed up: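 Here HEK293T cells with the ATAD5 luciferase reporter are incubated with test compounds for 15.5 hr, and cytotoxicity is then gauged by measuring protease activity in live cells using fluorescence.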
For orientation: Quantitative high-throughput screening tests each substance at several concentrations.

Assay [4] can be described thus: qHTS assay to test for compound auto fluorescence at 535 nm (green) in HepG2 cells (AID 720675).
Assay [5] in a line: qHTS assay to test for compound auto fluorescence at 460 nm (blue) in HEK293 cells (AID 720678). Summed up:
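Measured: blue fluorescence (Ex 405/Em 460 nm) of compound-treated HEK293 cells, incubated overnight at 37C with 5% CO2 and scaled to triamterene equivalents.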

Assay [6] can be described thus: qHTS assay to test for compound auto fluorescence at 590 nm (red) in HEK293 cells (AID 720679). Summed up: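 Using HEK293 cells at 2,000 per well, the screen added 23 nL of each compound after cell attachment and incubated overnight (37C, 5% CO2). The plate reader then captured red-label fluorescence, Ex/Em 540/590nm.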
Assay [7] is described as follows: qHTS assay for small molecule disruptors of the mitochondrial membrane potential - cell viability (AID 720634; calls by dose curve; also: nearly all actives have a fitted effect of over 20% in size; also: potency is read from the fitted curve at half-maximal effect). Summed up: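 Viability of HepG2 cells is scored from ATP content by luminescence; cells are exposed to compound for 1 hr at 37 C and 5% CO2, then dosed with m-MPI dye before the CellTiter-Glo reagent.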
The nature of assay [8]: qHTS assay for small molecule disruptors of the mitochondrial membrane potential (AID 720635). Also: potency is read from the fitted curve at half-maximal effect. The method, boiled down:
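Mitochondrial membrane potential tracked with Mito-MPS dye, red aggregates (ex 540/em 590 nm) against green monomers (ex 490/em 535 nm). Compound treatment 1 hr at 37C, dye 30 min in HepG2.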

Assay [9] can be described thus: qHTS assay to test for compound auto fluorescence at 590 nm (red) in HepG2 cells (AID 720674). Summed up:
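Red autofluorescence (Ex/Em 540/590 nm, Rose Bengal sodium equivalents) was measured in HepG2 cells, 2,000 per well in MEM plus 10% FBS, plated overnight at 37 C. Readings were taken 1 hr after adding 23 nL compound or DMSO, at 37 C and 5% CO2.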

With `Nc1ccc(N=Nc2ccccc2)cc1`, the Potency in assay [1] was 13.7 µM (active); in assay [3], 41.6 µM (active). Further, the Potency result in assay [2], in assay [4] and in assay [5] was “inactive” throughout. Further, the call in [6] was inactive.
Consider `Brc1cccc(-c2ccccc2)c1`, for which the Potency result in assay [1], in assay [2], in assay [7], in [4] and in [5] was “inactive” in each case. In assay [8], the Potency was 0.436 µM (active). Moreover, the outcome in [9] and in assay [6] was inactive.
Regarding `Cc1cnc2c(C(=O)O)c(Cl)ccc2c1`, the Potency entry in assay [1], in assay [2], in assay [3], in [7], in assay [4] and in [5] was “inactive” each time. In addition, the outcome in assay [6] was inactive.
As to `O=S1OCC2C(CO1)C1(Cl)C(Cl)=C(Cl)C2(Cl)C1(Cl)Cl` (stereo not drawn), the Potency entry in assay [1], in assay [3], in [4] and in [5] was “inactive” each time. The Potency in [2] was 68.7 µM (active) and 54.4 µM (active). Further, the compound was classed as inactive in [9] and in assay [6].
With `Cc1ccc(C)c2ccccc12`, the Potency entry in [1], in assay [2], in assay [7], in [8], in [4] and in assay [5] was “inactive” throughout. Further, the compound was classed as inactive in [9] and in assay [6].
As to `CC1(C)C(C=C(Cl)Cl)C1C(=O)OC(C#N)c1ccc(F)c(Oc2ccccc2)c1` (stereo not drawn), the Potency entry in assay [1], in assay [2], in assay [3], in [4] and in assay [5] was “inactive” each time. In assay [8], the Potency was 54.5 µM (active). Also, the compound was classed as inactive in [9] and in [6].
Turning to `Cc1ccc2cc3c(ccc4ccccc43)c3c2c1CC3`, the Potency entry in assay [1], in assay [3], in assay [4] and in assay [5] was “inactive” throughout. Also, the Potency in [8] is 12.2 µM (active). Moreover, the result in [9] and in assay [6] was inactive.
In the case of `ClSC(Cl)(Cl)Cl`, the Potency entry in assay [1], in [3], in assay [7], in assay [8], in assay [4] and in assay [5] was “inactive” throughout. Besides, the compound was classed as inactive in assay [9] and in assay [6].
For the compound `COP(=O)(OC)O/C(=C\Cl)c1cc(Cl)c(Cl)cc1Cl`, the Potency entry in assay [1], in [2], in assay [7], in assay [4] and in [5] was “inactive” in each case. In addition, the compound was called inactive in assay [9] and in assay [6].
Take `C=CC(=O)[O][Sn]([CH2]CCC)([CH2]CCC)[CH2]CCC`: the Potency result in [1], in assay [4] and in [5] was “inactive” throughout. Besides, the Potency in assay [3] is 1.09 µM (active); in assay [7], 1.93 µM (active); in assay [8] it was 0.0863 µM (active). Moreover, the compound was called inactive in assay [9] and in assay [6].
In the case of `CSC(C)(C)/C=N/O`, the Potency entry in [1], in assay [3], in [7], in assay [8], in assay [4] and in [5] was “inactive” throughout. The compound was classed as inactive in assay [9] and in [6].
Regarding `CCN(CC)CCc1c[nH]c2ccccc12`, the Potency entry in assay [1], in assay [3], in assay [7], in assay [8], in [4] and in [5] was “inactive” throughout. For the same compound, the compound was called inactive in assay [9] and in [6].
Take `CCCCCCCc1ccc(O)cc1`: the Potency result in assay [1], in assay [3], in assay [4] and in assay [5] was “inactive” each time. Moreover, the Potency in assay [8] is 7.7 µM (active). Moreover, the outcome in assay [9] and in [6] was inactive.
On to `CCN(CC)C(=S)S`, for which the Potency entry in assay [1], in [3], in assay [7] and in [5] was “inactive” throughout. The Potency in [8] is 2.98 µM (active) and inactive. Besides, the call in assay [9] and in assay [6] was inactive.
Regarding `CCOP(=O)(Sc1ccccc1)Sc1ccccc1`, the Potency result in assay [1], in assay [3], in assay [7], in assay [4] and in assay [5] was “inactive” throughout. The result in [9] and in assay [6] was inactive.
In the case of `O=[N+]([O-])c1cccc2cccc([N+](=O)[O-])c12`, the Potency entry in [1], in assay [3], in [4] and in assay [5] was “inactive” throughout. Also, the Potency in assay [8] was 9.73 µM (active). For the same compound, the compound was classed as inactive in assay [9] and in assay [6].
Take `CC1(C)[C@H](/C=C2\CCSC2=O)[C@@H]1C(=O)OCc1coc(Cc2ccccc2)c1`: the Potency entry in assay [1], in assay [2], in [4] and in assay [5] was “inactive” in each case. The Potency was 9.69 µM (active) in assay [7] and 21.7 µM (active) in [8]. For the same compound, the outcome in [6] was inactive.
Regarding `O=C(O)[C@H](O)[C@@H](O)C(=O)O`, the Potency result in [1], in assay [3], in assay [7] and in assay [5] was “inactive” in each case. Besides, the outcome in assay [6] was inactive.
Take `COc1ccc2[nH]cc(CCN(C(C)C)C(C)C)c2c1`: the Potency result in [1], in assay [3], in assay [7], in [8] and in [5] was “inactive” throughout. Moreover, the outcome in [6] was inactive.
Consider `CCCN`, for which the Potency entry in assay [1], in assay [3], in [7], in assay [8], in [4] and in assay [5] was “inactive” each time. Moreover, in [6], the call was inactive.
As to `CCN1CCC2(CC1)COc1cc3c(cc12)N(C(=O)c1ccc(-c2ccc(-c4nnc(C)o4)cc2C)cc1)CC3`, the Potency result in [1], in assay [4] and in [5] was “inactive” throughout. Also, the Potency in assay [3] is 56.4 µM (active); in assay [8] it was 7.96 µM (active). In assay [6], the call was inactive.
With `CSC(=O)c1c(C(F)F)nc(C(F)(F)F)c(C(=O)SC)c1CC(C)C`, the Potency entry in assay [1], in assay [2] and in [5] was “inactive” each time. In addition, the compound was called inactive in [6].
On to `Cc1ccn2nc(S(=O)(=O)Nc3c(F)cccc3F)nc2n1`, for which the Potency result in assay [1], in [3], in assay [7], in assay [4] and in [5] was “inactive” each time. Besides, the compound was called inactive in assay [9] and in assay [6].
With `CNC(=O)O/N=C(\C)C(C)S(C)(=O)=O` (stereo not drawn), the Potency result in [1], in assay [2], in assay [7], in [4] and in assay [5] was “inactive” each time. For the same compound, the compound was classed as inactive in [9] and in assay [6].
For `Nc1c(Cl)c(Cl)c(Cl)c(Cl)c1Cl`, the Potency entry in assay [1], in assay [3], in assay [4] and in [5] was “inactive” each time. In addition, the outcome in [9] and in [6] was inactive.

The values above are taken from PubChem BioAssay (Tox21).
